# SARS PLpro yeast – blocks SARS-CoV papain-like protease in a yeast assay; Potency, µM (highest dose often 32.9 µM), inactives show top-dose activity, positive = growth rescue, actives largely listed as activators; 330,000 compounds, 0.19% hits; S. cerevisiae expressing SARS-CoV PLpro, growth rescue; calls by dose curve; further: potency means the concentration at half of the fitted maximal effect; 0% is about no effect; nearly all actives have a fitted effect of over 55% in size
# Cycloheximide cs – affects cycloheximide protein synthesis inhibition readout, counter-screen; cell reporter, cycloheximide protein synthesis inhibition counterscreen; max response, %; 300,000 compounds, 12% hits; in the data active means max response mostly above about 13%, no sharp cut-off; inactive means mostly below about 14%; further: read at 38.3 µM for the half of the compounds with a filed dose; 0% is about no effect
# AmpC inh detg – blocks E. coli AmpC beta-lactamase in detergent assay | Potency, µM (doses to about 114 µM), for inactives: top-dose activity change, negative = inhibition, hits mostly inhibitors | AID 485294 | AmpC hydrolysis of nitrocefin, absorbance 480 nm, 0.01% Triton | 370,000 compounds, 0.041% hits;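 further: potency means the concentration at half of the fitted maximal effect; 0% = no-compound wells and -100% = no-enzyme wells; nearly all actives have a fitted effect of over 25% in size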
# Target sequence (P00811 whole entry, looked up): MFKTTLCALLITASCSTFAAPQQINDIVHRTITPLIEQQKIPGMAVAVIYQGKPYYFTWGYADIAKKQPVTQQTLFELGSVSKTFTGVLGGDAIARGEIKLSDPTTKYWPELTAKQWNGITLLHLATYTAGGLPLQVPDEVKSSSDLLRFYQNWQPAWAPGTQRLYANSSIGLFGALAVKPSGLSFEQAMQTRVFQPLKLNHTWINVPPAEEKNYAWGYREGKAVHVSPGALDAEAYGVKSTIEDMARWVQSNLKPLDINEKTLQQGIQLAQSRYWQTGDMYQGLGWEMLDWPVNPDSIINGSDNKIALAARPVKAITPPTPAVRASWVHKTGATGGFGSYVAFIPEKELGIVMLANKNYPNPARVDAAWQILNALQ
#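 AmpC (5.3 nM in the dispensed reagent) in 20 mM phosphate pH 7.0 with 0.01% (detergent screen) or 0.0001% Triton X-100 was preincubated with compounds for 15 min at room temperature. Nitrocefin was then added from an 800 uM solution, and hydrolysis was followed at 480 nm.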
# AMA1 RON2 block – disrupts binding of P. falciparum AMA1 to RON2; Potency, µM (doses to about 58.2 µM), without a hit: at the highest dose activity change, negative = inhibition, actives largely listed as inhibitors; AlphaScreen AMA1-biotinylated RON2 peptide binding; 360,000 compounds, 0.2% hits;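 further: potency means the concentration at half of the fitted maximal effect; 0% = vehicle wells and -100% = peptide control; nearly all actives have a fitted effect of over 45% in size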
#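 AMA1 (3D7) with his tag at 25 nM final met compounds first, then biotinylated RON2 peptide at 25 nM; detection used donor plus acceptor beads, 10 µg/mL apiece, read by AlphaScreen after 30 min at room temperature.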
# Shiga toxin inh – blocks Shiga toxin action in Vero cells; inhibition, % at 38.7 µM; Vero cells, Shiga toxin protein synthesis inhibition reporter; 290,000 compounds, 9.2% hits; AID 2315; in the data active means inhibition mostly above about 28%, no sharp cut-off; inactive means mostly below about 43%; further: 0% is about no effect
# AmpC inh no detg – inhibitors of E. coli AmpC beta-lactamase without detergent; 330,000 compounds, 0.52% hits; Potency, µM (doses to about 57.1 µM), without a hit: top-dose activity change, negative = inhibition, usual class: inhibitors; AID 485341; AmpC nitrocefin hydrolysis, absorbance 480 nm, 0.0001% Triton;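 further: potency means the concentration at half of the fitted maximal effect; plate controls were no compound for no effect and no enzyme for full effect; nearly all actives have a fitted effect of over 20% in size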
#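 20 mM phosphate pH 7.0 + 0.01% (detergent screen) or 0.0001% Triton X-100; 5.3 nM AmpC reagent; cpd preinc 15 min RT; nitrocefin (800 uM stock) to start; A480 q20 s × 4 min; Activity was normalised to no-enzyme and no-compound control wells.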
# * marks the source's active call; other numbers are inactive results; ? = inconclusive; . = not tested or not shown; [ ] = dose if it differs, or a comment. The sample as a whole holds a higher share of hits than the screen did. Unless noted, the call rests on the fitted dose curve; in most records, active means well fitted curve in the direction sought with a large enough effect; inconclusive means small, poorly fitted or top-dose-only effect, or another doubt; inactive means no such curve, though single readings can be large; an effect the other way counts as inactive or inconclusive.
SMILES,SARS PLpro yeast,Cycloheximide cs,AmpC inh detg,AMA1 RON2 block,Shiga toxin inh,AmpC inh no detg
CCOC(=O)c1ccc(NC(=O)C2C3C=CC(O3)C2C(=O)O)cc1 (centres undefined),-9%,13,-8%,.,29,-9%
CCCc1[nH][nH]c(=O)c1C(c1cccc(Cl)c1)C(C#N)C#N (centres undefined),-2%,-4,-14%,-3%,-15,-28%
Cc1nn2cc(-c3cccc(Cl)c3)cnc2c1Cl,2%,33*,-15%,10%,124*,-23%
O=C(/C=C/c1cccc(Cl)c1)NCCc1ccccc1,-62%,65*,-4%,6%,107*,-34%
CN1C(=O)C2(CCCCC2)C1c1ccccc1 (centres undefined),-12%,.,.,11%,.,-8%
Fc1cccc(-c2cc3nc4c(c(NCc5ccco5)n3n2)CCCC4)c1,-39%,39*,-11%,-2%,87*,29%
COc1cccc2sc(N(Cc3cccnc3)C(=O)c3ccco3)nc12,.,.,-1%,.,.,.
CSc1nc(N)n2nc(-c3ccc(Cl)cc3)cc2n1,-3%,47*,-6%,-2%,86*,-25%
N#Cc1c(N)nc(N)nc1Nc1ccc(Br)cc1,-1%,41*,-2%,-7%,90*,-31%
COc1ccc(-c2csc(NC(=O)c3ccccc3NS(=O)(=O)c3ccc(F)c(F)c3)n2)cc1,-4%,-3,0%,-27%,2,-60%
O=C(NCC1COCCO1)c1ccc2nc(Cc3cccc(Cl)c3)oc2c1 (centres undefined),0%,51*,3%,19%,52*,117%
C(=N\n1cnnc1)/c1cn(-c2cccs2)nc1-c1ccccc1,-1%,37*,4%,2%,66*,142%
CC(C)OCCCNC(=O)NC12CC3CC(CC(C3)C1)C2,4%,13*,-6%,7%,15,?
COc1ccc(NC(=O)c2cc3ccccc3oc2=O)c(OC)c1,2%,51*,-12%,-10%,133*,-6%
N#C/C(=C(/O)c1cccs1)c1nnc2n1CCCCC2,-3%,-1,0%,46%,12,-16%
Cc1cccc(NC(=O)c2ccc(F)c(S(=O)(=O)NCc3ccco3)c2)c1,4%,44*,-3%,6%,84*,-16%
O=C(NN=Cc1cc(Cl)ccc1[N+](=O)[O-])c1cccc2ccccc12,.,.,.,20%,.,.
COc1ccc(CCNC(=O)c2nc(-c3cccs3)no2)cc1OC,-1%,-2,-6%,0%,7,-23%
O=C(O)C1=C[C@H](C2CC2)C[C@H](OCc2ccc(CO)cc2)O1,.,.,.,34%,.,.
Oc1[nH]c2ccccc2c1N=Nc1ccccn1,.,.,.,15%,.,.
O=C(NN=Cc1cccc2ccccc12)C(=O)NN=Cc1cccc2ccccc12,.,.,.,23%,.,.
COc1ccc(/C=C2\SC(=S)N(CCC(=O)NCCCN3CCOCC3)C2=O)cc1,-1%,13*,-10%,-10%,28,159%
COc1cccc(CSc2nc3n(n2)C(c2cccnc2)C(C(=O)Nc2ccccc2C)=C(C)N3)c1 (centres undefined),.,.,-9%,.,.,.
CNC(=O)c1cccn(Cc2cc(C(F)(F)F)cc(C(F)(F)F)c2)c1=O,-8%,4,-5%,-7%,-2,58%
CC1=Nc2cccc([N+](=O)[O-])c2NC(=O)C1,-5%,-2,?,-3%,4,-8%
SMILES,SARS PLpro yeast,Cycloheximide cs,AmpC inh detg,AMA1 RON2 block,Shiga toxin inh,AmpC inh no detg
COc1ccc(C(=O)NCCC(=O)NCc2cc(=O)n(C)c(=O)n2C)cc1,-7%,-1,5%,0%,-9,-10%
CC(C)C(=O)O/N=C(\N)c1ccc(Oc2ccc(Cl)cc2)c([N+](=O)[O-])c1,-2%,23*,-2%,-15%,36*,-24%
c1ccc(OCc2nc(-c3cccs3)no2)cc1,2%,45*,-1%,12%,76*,-25%
Cc1ccc(C(=O)CSc2nnc(-c3ccco3)n2C)cc1,1%,35*,-6%,20%,52*,-11%
O=Cc1c(N2CCSCC2)nc2ccccn2c1=O,0%,1,-1%,14%,1,-7%
Cc1cccc(CC(=O)Nc2ccc(C(=O)N3CCOCC3)cc2)c1,1%,6,?,12%,39,-8%
Cc1noc(NS(=O)(=O)c2ccc(NC(=O)c3ccc(N4C(=O)c5ccccc5C4=O)cc3)cc2)c1C,0%,-1,0%,-9%,-16,-39%
Cc1cc(C(=O)N/N=C/c2c[nH]c3ccccc23)cs1,8%,42*,-1%,3%,64*,-14%
CC(C)(C)C1CCc2c(sc(NC(=O)c3ccco3)c2C(N)=O)C1 (centres undefined),6%,15*,-1%,-3%,24,-14%
CCN(CC)C(=O)C1CCN(Cc2ccc(OCc3ccccc3)cc2)CC1,2%,-4,-17%,?,12,35%
O=C(Nc1cccc(Cl)c1)c1cc(-c2ccco2)on1,-17%,31*,?,1%,56*,-51%
Cc1c(C(=O)Nc2c(C)n(C)n(-c3ccccc3)c2=O)oc2c(Cl)cccc12,3%,-1,8%,-12%,17,-2%
O=[N+]([O-])c1ccc(Oc2ccc(-c3cnc4ccccc4n3)cc2[N+](=O)[O-])cc1,24%,21*,-11%,7%,40*,-20%
Cc1ccc2nc(SCC(=O)Nc3ccc(C#N)cc3)[nH]c2c1,.,.,-4%,.,.,.
COc1cc(OC)cc(C(=O)OCn2nnc3ccccc3c2=O)c1,17%,-6,?,-12%,-8,-22%
CC(C)CCNC(=O)c1cc([N+](=O)[O-])ccc1N1CCOCC1,26%,1,-5%,-2%,11,-14%
O=C(OCc1ccccc1Cl)c1ccc(-c2nnn(Cc3ccc(F)cc3)n2)cc1,.,.,3%,.,.,.
COc1cc(OC)c(C(=O)O/N=C(\N)c2cccc(C)c2)cc1OC,-10%,50*,2%,-14%,82*,25%
O=C(/C=C/c1ccc(Cl)cc1)N1CCN(c2ccc([N+](=O)[O-])c(N3CCOCC3)c2)CC1,-8%,-1,-14%,-2%,-10,99%
Nc1c(C(=O)Nc2ccccc2F)sc2nc(-c3ccco3)ccc12,0%,47*,2%,48%,97*,-29%
CC(C)=CCN1CCN(Cc2cnc(C)s2)CC1CCO (centres undefined),-2%,43*,2%,-23%,70*,-37%
Nc1c(-c2ccc(Cl)cc2)cnn1-c1ccccc1,-4%,37*,1%,12%,114*,-14%
CC(=O)Nc1ccc(OCCCNC(=O)c2c(-c3ccccc3)noc2C)cc1,0%,-2,7%,-21%,-12,-1%
O=C(NCC1CCCO1)c1nn2cccnc2c1Cl (centres undefined),5%,24*,-9%,2%,28*,-12%

# Screening results as filed in PubChem BioAssay.
